In PubChem BioAssay AID1621 (Southern Research Specialized Biocontainment Screening …, 2009):
The campaign covered roughly 290,000 compounds. About 60 (0.02%) were called active. About 1% were inconclusive and are not listed. The rule behind the calls is not given here. The list is a sample of the results. Potency and affinity values are given separately.

Experiment: West Nile virus antiviral activity, cell-based, CPE readout (AID 1621)
Conditions: West Nile virus-infected cells, at 10 µM, active compounds read high

CPE inhibition, inactive:
COCCn1nnnc1C(c1cccs1)N1CCN2CCCC2C1 (stereo not drawn) 0.23%
CCOC(=O)c1c(NC(=O)CSc2cccc[n+]2[O-])sc(C(=O)Nc2ccccc2)c1C -0.77%
CCOC(=O)c1c(N)sc(C(=O)Nc2ccccc2)c1C -0.25%
Cc1cnc(NC(=O)Cc2cccs2)s1 0.29%
COc1ccc(C2c3sc(=O)[nH]c3SC3C4CCC(C4)C23)cc1OC (stereo not drawn) 0.48%
O=C(c1cc2ncccn2n1)N1CCc2c([nH]c3ccccc23)C1c1ccccc1F (stereo not drawn) 2.67%
CCc1cc(C(=O)N2CCc3c([nH]c4ccccc34)C2c2ccc(OC)cc2F)no1 (stereo not drawn) 19.3%
C=CCn1c(SCC(=O)NNC(=O)Nc2ccc(C)cc2)nnc1-c1ccccc1 0.45%
O=C1CN2C(=Nc3ccc(Br)cc3C2c2ccccc2)CCN1 (stereo not drawn) -0.54%
c1ccc2c(c1)CN1CCCC1=N2 0.51%
CCN1CCc2nc3ccccc3c(C(=O)Nc3ccc(F)cc3)c2C1 -0.07%
Cc1ccc(OCC(O)Cn2c(N3CCCCC3)nc3c2c(=O)[nH]c(=O)n3C)cc1C (stereo not drawn) -0.27%
CCOC(=O)NN1C(=O)c2ccccc2NC1c1ccccn1 (stereo not drawn) 0.09%
O=C(Nc1ccccc1N1CCCC1)c1ccccc1Cl -1.13%
Cc1ccccc1/C=N/N1C(=O)CSC1=S 0.91%
Cc1ccc2[nH]c(=O)c(CN(CCCN(C)C)C(=O)Nc3cccc(Cl)c3)cc2c1 -1.48%
Cc1ccc2cc(CN(CCN(C)C)C(=O)Nc3ccc(Cl)cc3)c(=O)[nH]c2c1 2.9%
NC(=O)c1ccc(NC(=O)CSc2nnc(-c3cccnc3)n2Cc2ccco2)cc1 -0.08%
c1ccc(COC2CCCN(Cc3nc(Cc4ccccc4)no3)C2)cc1 (stereo not drawn) -1.71%
CC(=O)Oc1ccc2occ(-c3ccccc3)c2c1 -0.4%
CCN(CC)S(=O)(=O)c1ccc(NC(=O)c2cc(-c3ccccc3)nc3ccccc23)cc1 -0.41%
CCN(CC)S(=O)(=O)c1ccc(C(=O)O)cc1 0.13%
CCOC(=O)C1(Cc2ccccc2C(F)(F)F)CCN(C2CCN(C(C)=O)CC2)CC1 -1.08%
CCOC(=O)C1(Cc2ccccc2C(F)(F)F)CCN(C2CCCC2)CC1 -0.59%
CC1CCC2C(=O)N(c3cccc(C(=O)Nc4ccccc4Cl)c3)C(=O)C2C1 (stereo not drawn) 0.29%
Cc1ccc(S(=O)(=O)c2nc(-c3cccs3)oc2SCC(N)=O)cc1 2.11%
COc1ccc2cc(-c3cc(C(=O)OCC(=O)Nc4c(C)n(C)n(-c5ccccc5)c4=O)c4ccccc4n3)ccc2c1 -0.17%
Cc1c(NC(=O)COC(=O)c2cc(-c3cccc4ccccc34)nc3ccccc23)c(=O)n(-c2ccccc2)n1C -0.96%
COc1ccc(NS(=O)(=O)c2ccc(O)c(NC(=O)c3ccc(S(=O)(=O)N4CCCCCC4)cc3)c2)cc1 2.03%
COc1ccc(/C(N)=N/OC(=O)c2ccc(Br)o2)cc1 0%
CCn1c(SCC(=O)C(C)(C)C)nnc1-c1cccnc1 -0.07%
CCN(CCN(C)C)C(=O)C1CCN(S(=O)(=O)c2c(C)noc2/C=C/c2ccccc2F)CC1 0.04%
CNC(=O)C1CCN(S(=O)(=O)c2c(C)noc2/C=C/c2ccccc2F)CC1 -1%
O=C(CCn1c(=S)[nH]c2ccccc2c1=O)N1CCCCC1 0%
O=C(N/N=C\c1ccc(S(=O)(=O)O)o1)c1ccc2c(c1)OCO2 -0.67%
O=C(NCCN1CCOCC1)c1ccc(/C=C2\Sc3ccccc3N(Cc3ccccc3F)C2=O)cc1 2.03%
CCN1CCN(CCNC(=O)c2ccc(/C=C3/Sc4ccccc4N(Cc4ccccc4C)C3=O)cc2)CC1 -0.85%
CC(NS(=O)(=O)c1ccc(Cl)cc1)C(c1cccs1)N1CCN(C)CC1 (stereo not drawn) -0.37%
CCCCOc1cccc(C(=O)Nc2ccc(S(=O)(=O)Nc3nnc(CC)s3)cc2)c1 -0.64%
COc1ccc(N=C2CC(C)(C)CC(=O)/C2=C(/O)c2ccccc2)cc1 -0.15%
COC(=O)c1scc(C)c1NC(=O)Nc1ccccc1 1.33%
O=C(NC1CCCC1)C(c1cccs1)N(CC1CCCO1)C(=O)Cc1cccs1 (stereo not drawn) -0.52%
Cc1cc(C)c(S(=O)(=O)n2c([N+](=O)[O-])cnc2C)c(C)c1 1.59%
CN1CCN(C(=O)c2ccccc2NC(=O)c2sc3ccccc3c2Cl)CC1 -1.33%
CN1CCN(c2ccccc2NC(=O)c2sc3ccccc3c2Cl)CC1 -0.79%
O=C(O)C1CCCN1C(=O)Nc1ccc(F)cc1 (stereo not drawn) -0.08%
COc1ccc(-c2nc3ccc(C(=O)NCCCN4CCOCC4)cc3nc2-c2ccc(OC)cc2)cc1 0.5%
CCN1CCN(CCNC(=O)c2ccc3nc(-c4cccc(C)c4)c(-c4cccc(C)c4)nc3c2)CC1 -1.29%
c1ccc(OCCCCn2cnc3ccccc32)cc1 -0.39%
O=C(c1ccco1)c1cn[nH]c1-c1ccc(Cl)cc1O 0.03%
CC(=O)NCC(=O)NC(C(=O)Nc1ccc2c(c1)OCCO2)c1ccc(C)cc1 (stereo not drawn) -0.73%
CN(C)S(=O)(=O)c1cccc(NC(=O)c2cncc(Br)c2)c1 0.06%
Cc1ccc(S(=O)(=O)N(C)C)cc1NC(=O)c1ccncc1 0.43%
C/C=C/c1ccc(OCCCNC(C)CC)c(OC)c1 (stereo not drawn) -0.34%
CC(/C=C/c1ccco1)=N\NC(=O)CNc1cccc(C)c1 -0.57%
CCCCOP(=O)(c1ccc(N(C)C)cc1)C(O)c1ccc(OC)cc1 (stereo not drawn) -0.79%
Cc1ccccc1NC1=CC(=O)CC(C)(C)C1 -0.82%
COc1cc(CNC(C)(C)CO)cc(Br)c1OCc1ccc(Cl)cc1Cl 15.4%
COc1cc(CNC(C)(C)CO)cc(Br)c1OCc1ccccc1 -0.18%
CC1C(O)=C(c2nc3ccccc3[nH]2)C(=N)N1c1ccccc1 (stereo not drawn) 1.12%
CC(O)CNc1ccc(-c2n[nH]c(=O)c3ccccc23)cc1[N+](=O)[O-] (stereo not drawn) -1.06%
CCCn1c(SCC(=O)N(CC)CC)nnc1-c1ccncc1 -0.86%
O=C(NCCCN1CCCC1)c1cc2c(Cl)nc3ccccc3c2s1 0.85%
CC1CCN(CCCNC(=O)c2cc3c(Cl)nc4ccccc4c3s2)CC1 3.15%
CNC(=O)OC(C)CNS(=O)(=O)c1ccc(C)cc1 (stereo not drawn) -0.03%
CCc1c(C(=O)Nc2ncn(Cc3cccc(C)c3)n2)csc1C -0.2%
COc1ccccc1C(=O)NCCC(=O)NCCc1ccccc1 0.26%
Cc1ccc(NC(=O)[C@H](Cc2ccccc2)NC(=O)[C@@H]2Cc3ccccc3CN2)c(C)c1 -0.41%
Cc1cc(C)cc(NC(=O)[C@H](Cc2c[nH]c3ccccc23)NC(=O)[C@@H]2Cc3ccccc3CN2)c1 -1.23%
CCOC(=O)c1ccc(NC(=S)N(CCCN2CCN(CC)CC2)Cc2ccco2)cc1 -0.57%
COc1cc2c(cc1OC)-c1cc(Nc3ccc(C(=O)O)cc3)nc(=O)n1CC2 -0.34%
CC(C(=O)Nc1cccc(S(=O)(=O)N2CCOCC2)c1)N1CCN(c2ccc(F)cc2)CC1 (stereo not drawn) -1.17%
CCOCC(=O)Nc1cccc(SC)c1 0.36%
CCN(CCN1CCCC1)C(=O)c1cc(COc2ccccc2SC)on1 -1.45%
O=C(COc1ccc(Cl)cc1)NC1=NN(c2ccccc2)C(=O)C1 -0.49%
CN(C)CCCNc1nc(N)c([N+](=O)[O-])c(NC2CCCCC2)n1 1.01%
Nc1nc(NCCO)nc(NC2CCCCC2)c1[N+](=O)[O-] 1.53%
CC(C)OC(=O)CC(=O)CSc1nc(-c2ccc(F)cc2)cc(-c2ccccc2)c1C#N -0.46%
O=S(=O)(CCSc1ccc(C(F)(F)F)cn1)c1ccc(Cl)cc1 -0.47%
CCCN(CCC)CCCNC(=S)Nc1ccc2nc(N3CCN(CC)CC3)cc(C)c2c1 3.38%
CCCN(CCC)CCCNC(=S)Nc1ccc2nc(N3CCN(C)CC3)cc(C)c2c1 0.29%
CCC(C)NC(=O)C1CCCN(S(=O)(=O)c2ccc(-n3cnnn3)cc2)C1 (stereo not drawn) 0.81%
Cc1ccc(S(=O)(=O)NNC(=O)Nc2cccc(F)c2)c(C)c1 0.14%
